The campaign covered roughly 310,000 compounds. About 14,000 (4.5%) showed an effect of 50% or more. The effect is printed as a negative number. This is one part of a sample in which strong results are shown more often than they occur.
Biological target: human ether-à-go-go-related gene (hERG) potassium channel (human, UniProt Q12809)
Experiment: primary screen, population patch clamp on CHO cells stably expressing hERG; higher = less effect of the substance
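Also: peak tail current of the secondary pulse compared with the same well before compound.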

Chain of human ether-à-go-go-related gene (hERG) potassium channel (Q12809 whole entry, looked up): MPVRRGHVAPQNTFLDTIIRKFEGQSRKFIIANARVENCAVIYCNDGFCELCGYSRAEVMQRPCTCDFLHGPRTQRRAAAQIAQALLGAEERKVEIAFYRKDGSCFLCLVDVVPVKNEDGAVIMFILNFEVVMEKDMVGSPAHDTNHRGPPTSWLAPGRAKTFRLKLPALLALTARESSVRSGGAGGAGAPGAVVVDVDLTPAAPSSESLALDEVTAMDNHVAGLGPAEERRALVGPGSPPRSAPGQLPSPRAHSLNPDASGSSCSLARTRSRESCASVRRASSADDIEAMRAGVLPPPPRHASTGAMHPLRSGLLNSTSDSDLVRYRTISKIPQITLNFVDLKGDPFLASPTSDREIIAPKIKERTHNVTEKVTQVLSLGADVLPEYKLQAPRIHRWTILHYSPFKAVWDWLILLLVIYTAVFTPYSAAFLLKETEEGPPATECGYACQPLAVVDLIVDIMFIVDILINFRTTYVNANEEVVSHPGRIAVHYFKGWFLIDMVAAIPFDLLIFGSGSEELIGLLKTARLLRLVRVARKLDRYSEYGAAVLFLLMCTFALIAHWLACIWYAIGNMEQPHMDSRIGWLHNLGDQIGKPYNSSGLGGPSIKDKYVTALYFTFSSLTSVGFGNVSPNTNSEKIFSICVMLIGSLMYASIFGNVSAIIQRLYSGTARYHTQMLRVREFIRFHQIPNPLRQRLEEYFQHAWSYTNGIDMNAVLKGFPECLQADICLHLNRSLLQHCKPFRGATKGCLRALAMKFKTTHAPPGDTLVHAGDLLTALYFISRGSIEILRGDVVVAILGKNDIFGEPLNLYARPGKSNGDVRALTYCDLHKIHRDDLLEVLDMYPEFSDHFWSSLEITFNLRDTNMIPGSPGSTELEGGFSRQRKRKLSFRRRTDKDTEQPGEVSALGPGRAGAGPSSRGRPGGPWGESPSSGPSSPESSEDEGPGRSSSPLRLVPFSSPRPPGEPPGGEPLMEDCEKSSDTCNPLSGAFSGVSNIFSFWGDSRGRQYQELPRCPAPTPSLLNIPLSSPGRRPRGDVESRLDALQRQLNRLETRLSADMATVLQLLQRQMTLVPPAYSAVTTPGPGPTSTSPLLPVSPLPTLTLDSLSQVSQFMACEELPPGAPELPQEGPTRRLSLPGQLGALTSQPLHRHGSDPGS

Compound	hERG current change (%, negative = inhibition) at 10uM [%]
CCOC(=O)c1cnc2c(OC)cccc2c1NCc1cccnc1	-72.2
CC(C)n1c(N2CCN(CC(=O)Nc3ccc4c(c3)OCCO4)CC2)nc2ccccc21	-65.4
COc1cc(Br)cc(Br)c1OCC(=O)N/N=C/c1c(C)n(C)n(-c2ccccc2)c1=O	-23.1
CN(C)S(=O)(=O)c1cccc(COC(=O)c2cc([N+](=O)[O-])ccc2N2CCOCC2)c1	-52.7
CN1C(=O)C(=Cc2ccc(N3CCCCCC3)o2)C(=O)N(C)C1=S	6.46
CCCCN(C)CCNC(=O)CCn1nc(-c2ccc(C)cc2)ccc1=O	-83.4
CCCCCSc1cc(OC)c(CCNC)cc1OC.O=C(O)/C=C\C(=O)O	-48.2
Cc1ccc(NC(=O)C(=O)NCCN2CCN(S(C)(=O)=O)CC2)cc1C	0.0768
CN1CCN(C(CNS(=O)(=O)c2cccs2)c2cccnc2)CC1 (stereo not drawn)	-21.4
Cc1cc(=O)n2nc(N3CCC(C(=O)NC(C)c4ccccc4)CC3)sc2n1 (stereo not drawn)	5.85
Oc1ccc(-c2cc(-c3ccc(O)cc3)nc(-c3ccccc3)n2)cc1	20.1
Cc1ccc(-n2cc(CN3CCN(Cc4nccn4C)CC3)c(-c3ccc(F)cc3)n2)cc1	-26.8
Cc1ccc(-c2nc(CSCC(=O)NC3CCN(Cc4ccccc4)CC3)c(C)o2)cc1	-44
CCOC(=O)c1ccc(NC(=O)CCc2nc(-c3ccc(Cl)cc3)no2)cc1	8.36
O=[N+]([O-])c1ccc(Oc2ccc(Oc3ccc(C(F)(F)F)cn3)cc2)nc1	-1.44
O=C(CSc1nnc(-c2ccc(S(=O)(=O)N3CCOCC3)cc2)o1)c1ccccc1F	1.84
COc1ccc(N2C(=O)/C(=C\c3ccco3)N=C2SCC(=O)NC(C)C)cc1Cl	4.42
CCOC(=O)CN1C(=O)C(O)=C(C(C)=O)C1c1ccccc1 (stereo not drawn)	11.3
Cc1cccn2c(=O)c3cc(S(=O)(=O)c4ccccc4)c(=N)n(Cc4ccco4)c3nc12	-0.654
COc1ccc(NC(=O)CSc2cn[nH]n2)cc1OC	31.4
COc1ccccc1OCc1ccc(C(=O)N2CCCCC2)o1	2.22
COc1cc(OC)cc(C(=O)N2CCC(N3CCN(c4ccccc4)CC3)CC2)c1	-26.9
CN(CCC#N)C(=S)Nc1ccc(Oc2ccccc2)cc1	-28.6

Compound	hERG current change (%, negative = inhibition) at 10uM [%]
COc1ccc(/C=C/C(=O)c2ccc(O)cc2)cc1CN1CCOCC1	-11.3
CC(C)c1ccc(N2CC(C(=O)Nc3nccs3)CC2=O)cc1 (stereo not drawn)	1.98
COc1ccc(S(=O)(=O)N2CCN(c3ccccc3OC)CC2)cc1OC	-2.71
O=C(CN1N=C(c2ccccc2)CCC1=O)NCc1ccco1	0.243
Cc1c(C(=O)N2CCCc3ccccc32)oc2ccc(S(=O)(=O)N3CCOCC3)cc12	-44.2
COc1ccc(NC(=O)CCC(=O)Nc2ccc3nc(N4CCOCC4)cc(C)c3c2)c(OC)c1	16.5
O=C(Nc1cccc([N+](=O)[O-])c1)C1CC(=O)N(Cc2ccccc2)C1 (stereo not drawn)	-53.2
C=CCn1c(SCc2ccc3nonc3c2)nnc1-c1cccs1	-68.7
COc1ccc(N(C2=NCCCS2)S(=O)(=O)c2ccc(C(C)(C)C)cc2)cc1	0.221
CCc1cccc(CC)c1NC(=O)CN1CCN(c2ccccc2)CC1.Cl	-15.7
Cc1cc(CN(C)C)c(OC(=O)N(C)C)cc1C.Cl	16.1
Cc1cnc(C(=O)NC2CC(C)(C)Cc3c2cnn3-c2ccccc2)cn1 (stereo not drawn)	-39
OCC1(Cc2ccccc2)CCN(Cc2ccccn2)CC1	-9.51
COc1ccc(Br)c(C(=O)NNC(=O)c2ccc(NS(=O)(=O)c3cccs3)cc2)c1	12.6
COc1ccc(/C=N/NC(=O)c2ccncc2)cc1Cn1nc([N+](=O)[O-])c(Br)c1C	-49.4
Cl.Fc1ccc(C(c2nnnn2Cc2cccs2)N2CCN(C3CCCC3)CC2)cc1 (stereo not drawn)	-67.4
Cc1ccc(NC(=O)/C=C/c2ccc3c(c2)OCO3)cc1S(=O)(=O)N1CCOCC1	-13
Cc1nc2nc(C)c(CCC(=O)O)c(C)n2n1	8.07
O=C(Nc1ccc(Cl)c(Cl)c1)Nc1cc(S(=O)(=O)N2CCOCC2)ccc1N1CCCC1	-16.6
Cc1ccc(-c2noc(C3CCCN(C(=O)c4ccccc4Br)C3)n2)cc1 (stereo not drawn)	0.00198
CCCCN(C)C(=S)Nc1ccc2nc3n(c(=O)c2c1)CCCCC3	-81.2
Cc1ccc(S(=O)(=O)N2CCN(c3ccccn3)CC2)cc1	4.96

Source: publication PMC4336329 (PLoS ONE, 2015)
